Records with an inconclusive call do not appear. Where a call stands in place of a potency, no number is given. Active and inactive are the calls of the source. Unless noted, calls come from the whole dose curve; as a rule, active = well fitted curve in the direction sought with a large enough effect in the repeat runs; inconclusive = weak or mixed curves; inactive = no such curve, though single readings can be large; an effect the other way counts as inactive or inconclusive.
Assays:
[1] = A CellTox Green Cytotoxicity Assay to monitor cytotoxicity in HEK293 cells - 32 hour (AID 1224881); note: nearly all actives have a fitted effect of over 40% in size
Summary of the method: (§1)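 Tox21 screen in HEK293: membrane-impermeant cyanine dye fluoresces on binding dead-cell DNA; compound pinned 5 h post-seeding, plates held at 37 C, signal read repeatedly through 40 h.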

[2] = A CellTox Green Cytotoxicity Assay to monitor cytotoxicity in HepG2 cells - 0 hour (AID 1224882); note: nearly all actives have a fitted effect of over 35% in size
Summary of the method: (§2)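 Measurements at 0, 8, 16, 24, 32 and 40 h of treatment captured CellTox Green fluorescence in HepG2 cells that had been co-plated with reagent and preincubated 5 h at 37 C/5% CO2.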

[3] = A CellTox Green Cytotoxicity Assay to monitor cytotoxicity in HepG2 cells - 32 hour (AID 1224883); note: nearly all actives have a fitted effect of over 50% in size
Summary of the method: as §2

[4] = A CellTox Green Cytotoxicity Assay to monitor cytotoxicity in HEK293 cells - 8 hour (AID 1224884); note: nearly all actives have a fitted effect of over 35% in size
Summary of the method: as §1

[5] = qHTS RealTime-Glo MT Cell Viability Assay in HEK293 cells - 24 hour (AID 1224886); note: top concentration of the series differs between compounds; nearly all actives have a fitted effect of over 50% in size
Summary of the method: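 HEK293 cells were seeded at 600 cells/well together with NanoLuc luciferase and cell-permeant prosubstrate, preincubated 5 h at 37 C/5% CO2, then given compound in DMSO by pintool. Luminescence from viable-cell prosubstrate reduction was read repeatedly over 40 h.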

[6] = qHTS RealTime-Glo MT Cell Viability Assay in HEK293 cells - 8 hour (AID 1224887); note: top concentration of the series differs between compounds; nearly all actives have a fitted effect of over 50% in size
Summary of the method: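 HEK293 + NanoLuc + prosubstrate, 600 cells/well; 5 h, 37 C/5% CO2; compound 23 nL in DMSO by pintool; 37 C; luminescence read at 0, 8, 16, 24, 32 and 40 h time points.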

[7] = A CellTox Green Cytotoxicity Assay to monitor cytotoxicity in HEK293 cells - 16 hour (AID 1224888); note: nearly all actives have a fitted effect of over 35% in size
Summary of the method: as §1

[8] = qHTS RealTime-Glo MT Cell Viability Assay in HepG2 cells - 0 hour (AID 1224889); note: nearly all actives have a fitted effect of over 50% in size
Summary of the method: (§3)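 HepG2 cells were seeded at 600 cells/well together with NanoLuc luciferase and a cell-permeant prosubstrate, preincubated 5 h at 37 C/5% CO2, then pin-dosed with compounds in DMSO. Nonlytic luminescence from viable cells was read at each time point.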

[9] = A CellTox Green Cytotoxicity Assay to monitor cytotoxicity in HepG2 cells - 8 hour (AID 1224890); note: nearly all actives have a fitted effect of over 45% in size
Summary of the method: as §2

[10] = qHTS assay to identify small molecule antagonists of the estrogen receptor alpha (ER-alpha) signaling pathway using the BG1 cell line in the presence of 0.1 nM 17-beta-estradiol - cell viability counter screen (AID 1259241); note: nearly all actives have a fitted effect of over 40% in size
Summary of the method: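 Cells were plated and left 24 hr, compounds in DMSO were pinned in, 17beta-estradiol was added to 0.1 nM final, and after 22 hr CellTiter-Fluor reagent was added for 30 min before fluorescence was read.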

[11] = qHTS assay to identify small molecule antagonists of the androgen receptor (AR) signaling pathway using the MDA cell line in the presence of 0.5 nM R1881 - cell viability counter screen (AID 1259242); note: nearly all actives have a fitted effect of over 45% in size
Summary of the method: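 Concentration-response screen of compounds for toxicity in MDA-kb2 reporter cells: 16 hr at 37C with 0.5 nM R1881, endpoint live-cell protease fluorescence measured in the reporter wells.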

[12] = qHTS assay to identify small molecule HDAC inhibitors (AID 1259364);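 note: wild-type HCT-116 cells with endogenous class I/II HDAC activity; top concentration of the series differs between compounds; nearly all actives have a fitted effect of over 45% in size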
Summary of the method: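 Screening used wild-type human colon HCT-116 cells incubated overnight, dosed with compounds for 2 hours, and assayed with a homogeneous luminogenic HDAC I/II reagent for 30 minutes at room temperature.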

[13] = qHTS assay to identify small molecule HDAC inhibitors - cell viability counter screen (AID 1259365)
Summary of the method: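 Counter screen in wild-type HCT-116 cells: compounds dissolved in DMSO are pin-transferred onto overnight-plated cells and left 2hr at 37C. ATP-based CellTiter-Glo luminescence then measures viable cells.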

[14] = qHTS assay to identify small molecule agonists of the sonic hedgehog signaling (Shh) pathway - cell viability counter screen (AID 1259366); note: nearly all actives have a fitted effect of over 50% in size; note: potency is the fitted concentration of half-maximal effect
Summary of the method: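 Cells are plated at 2,000 per well and left 4hr at 37C, 5% CO2 before compound addition. After 23hr of treatment, CellTiter-Fluor reagent is added for 1hr at 37C and fluorescence is measured.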

[15] = qHTS assay to identify small molecule agonists of the sonic hedgehog signaling (Shh) pathway (AID 1259368; calls by dose curve;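 note: NIH/3T3-derived 3T3Gli1-Luc cells carrying a stable Gli1-driven firefly luciferase reporter; series mostly up to about 92 µM; nearly all actives have a fitted effect of over 15% in size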)
Summary of the method: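 Hedgehog pathway agonism scored by increased firefly luciferase luminescence in 3T3Gli1-Luc cells treated 24 hr at 37 C; detection used a 30 min room-temperature reagent incubation.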

[16] = qHTS RealTime-Glo MT Cell Viability Assay in HepG2 cells - 16 hour (AID 1224885); note: nearly all actives have a fitted effect of over 50% in size
Summary of the method: as §3

[17] = molecular target: Androgen receptor (Homo sapiens) (UniProt P10275); assay: qHTS assay to identify small molecule antagonists of the androgen receptor (AR) signaling pathway using the MDA cell line in the presence of 0.5 nM R1881 (AID 1259243); note: nearly all actives have a fitted effect of over 50% in size
Summary of the method: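 With R1881 held at 0.5 nM (final), compound effects on MMTV-luciferase expression in MDA-kb2 cells were scored by luminescence after a 16 hr, 37C incubation.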

[18] = qHTS assay to identify small molecule phospholipidosis (PLD) inducers (AID 1259344; active = well fitted curve in the direction sought with a large enough effect; an effect the other way counts as inactive or inconclusive)
Summary of the method: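 Phospholipid accumulation was scored by imaging: fixed, Hoechst-counterstained HepG2 cells stained with LipidTOX Red after 24 h compound exposure at 37 C. Read-outs were pit count and pit intensity per well or per cell, with amiodarone and DMSO controls.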

[19] = qHTS assay to identify small molecule antagonists of the sonic hedgehog signaling (Shh) pathway - cell viability counter screen (AID 1259367); note: nearly all actives have a fitted effect of over 55% in size; note: potency is the fitted concentration of half-maximal effect
Summary of the method: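 Viability was read by CellTiter-Fluor fluorescence in the same wells, reagent added 23 hr into compound treatment and incubated 1 hr at 37C. The 3T3 Gli1-Luc reporter cells (2,000/well) received conditioned medium after compound and ran 24 hr.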

[20] = molecular target: Estrogen receptor (Homo sapiens) (UniProt P03372); assay: qHTS assay to identify small molecule antagonists of the estrogen receptor alpha (ER-alpha) signaling pathway using the BG1 cell line in the presence of 0.1 nM 17-beta-estradiol (AID 1259244); note: nearly all actives have a fitted effect of over 50% in size
Summary of the method: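 Compounds were tested against 0.1 nM (final) 17beta-estradiol in VM7Luc4E2 cells, which express full-length ER-alpha and an ERE-luciferase reporter; luminescence was recorded following 22 h exposure.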

Sequence of Androgen receptor (Homo sapiens) (P10275 whole entry, looked up): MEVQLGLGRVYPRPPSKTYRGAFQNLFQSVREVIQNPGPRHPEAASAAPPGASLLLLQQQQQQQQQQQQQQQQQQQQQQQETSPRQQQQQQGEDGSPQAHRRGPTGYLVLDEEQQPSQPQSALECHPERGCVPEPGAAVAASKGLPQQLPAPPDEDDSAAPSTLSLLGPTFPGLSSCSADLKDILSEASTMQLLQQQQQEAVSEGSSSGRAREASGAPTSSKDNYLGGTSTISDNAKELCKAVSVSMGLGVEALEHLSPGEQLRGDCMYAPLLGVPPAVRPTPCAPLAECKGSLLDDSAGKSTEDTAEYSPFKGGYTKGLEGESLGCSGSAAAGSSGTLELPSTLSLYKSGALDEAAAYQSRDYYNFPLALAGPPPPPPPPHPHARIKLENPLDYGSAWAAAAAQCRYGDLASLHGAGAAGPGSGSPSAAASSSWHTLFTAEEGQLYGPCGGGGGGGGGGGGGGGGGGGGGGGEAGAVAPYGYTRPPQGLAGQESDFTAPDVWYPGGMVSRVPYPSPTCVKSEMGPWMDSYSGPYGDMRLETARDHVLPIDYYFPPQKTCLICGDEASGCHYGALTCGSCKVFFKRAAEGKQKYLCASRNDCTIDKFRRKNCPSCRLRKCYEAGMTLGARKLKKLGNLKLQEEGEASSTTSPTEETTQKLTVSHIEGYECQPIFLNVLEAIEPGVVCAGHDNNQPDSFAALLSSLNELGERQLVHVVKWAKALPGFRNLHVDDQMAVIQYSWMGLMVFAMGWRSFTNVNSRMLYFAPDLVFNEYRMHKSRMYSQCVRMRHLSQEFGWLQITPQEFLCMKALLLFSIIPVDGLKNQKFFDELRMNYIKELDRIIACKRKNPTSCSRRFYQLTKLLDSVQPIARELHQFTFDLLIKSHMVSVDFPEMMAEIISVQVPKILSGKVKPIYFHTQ
Sequence of Estrogen receptor (Homo sapiens) (P03372 whole entry, looked up): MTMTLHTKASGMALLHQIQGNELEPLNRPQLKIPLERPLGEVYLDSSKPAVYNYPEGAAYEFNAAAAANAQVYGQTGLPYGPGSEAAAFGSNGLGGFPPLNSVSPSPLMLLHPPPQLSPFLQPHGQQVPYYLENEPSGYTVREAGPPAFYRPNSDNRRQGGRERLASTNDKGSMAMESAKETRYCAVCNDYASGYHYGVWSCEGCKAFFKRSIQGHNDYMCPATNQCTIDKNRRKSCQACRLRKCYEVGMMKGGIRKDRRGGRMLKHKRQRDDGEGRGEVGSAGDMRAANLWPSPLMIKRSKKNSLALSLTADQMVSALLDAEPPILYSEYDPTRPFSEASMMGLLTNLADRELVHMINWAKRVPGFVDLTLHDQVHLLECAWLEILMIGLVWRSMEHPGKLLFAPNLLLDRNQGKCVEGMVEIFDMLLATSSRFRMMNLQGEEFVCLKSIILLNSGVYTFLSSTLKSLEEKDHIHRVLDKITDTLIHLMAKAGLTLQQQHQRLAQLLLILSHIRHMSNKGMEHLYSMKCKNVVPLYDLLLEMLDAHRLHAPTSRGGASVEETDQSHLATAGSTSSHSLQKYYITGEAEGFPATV

| SMILES | Potency [1] | outcome [2] | Potency [3] | outcome [4] | Potency [5] | Potency [6] | Potency [7] | Potency [8] | outcome [9] | Potency [10] | Potency [11] | Potency [12] | outcome [13] | Potency [14] | outcome [15] | Potency [16] | Potency [17] | outcome [18] | Potency [19] | Potency [20] |
| --- | --- | --- | --- | --- | --- | --- | --- | --- | --- | --- | --- | --- | --- | --- | --- | --- | --- | --- | --- | --- |
| O=C1CCCC1 | inactive | inactive | inactive | inactive | inactive | inactive | inactive | inactive | inactive | inactive | inactive | inactive | inactive | inactive | inactive | – | – | – | – | – |
| CC(=O)Oc1ccc(C)cc1 | inactive | inactive | – | inactive | inactive | inactive | inactive | inactive | inactive | inactive | inactive | inactive | inactive | inactive | inactive | inactive | inactive | inactive | inactive | – |
| CC(=O)CC(C)(C)O | inactive | inactive | inactive | inactive | inactive | inactive | – | inactive | inactive | inactive | inactive | – | inactive | inactive | inactive | – | inactive | – | inactive | inactive |
| C[C@]12CCC(=O)C=C1CC[C@@H]1[C@@H]2[C@@H](O)C[C@@]2(C)[C@H]1CC[C@]2(O)C(=O)CO | inactive | inactive | inactive | inactive | – | – | inactive | – | inactive | inactive | inactive | inactive | inactive | inactive | inactive | – | inactive | inactive | inactive | – |
| CCCCCCO | inactive | inactive | inactive | inactive | inactive | inactive | inactive | inactive | – | inactive | inactive | inactive | inactive | inactive | inactive | – | – | – | – | inactive |
| NC(=S)NNC(N)=S | inactive | inactive | inactive | inactive | inactive | inactive | – | inactive | inactive | inactive | inactive | – | inactive | inactive | inactive | – | – | – | – | – |
| CC(C)c1cccc(C(C)C)c1 | inactive | inactive | – | inactive | inactive | inactive | inactive | inactive | inactive | inactive | inactive | inactive | inactive | inactive | inactive | inactive | – | – | inactive | inactive |
| O=C(O)Cn1c(=O)n(Cc2ccc(Br)cc2F)c(=O)c2ccc(Cl)cc21 | inactive | inactive | inactive | inactive | – | – | inactive | inactive | – | inactive | inactive | inactive | inactive | 27.3 µM (active) | inactive | – | inactive | – | 21.7 µM (active) | inactive |
| CCNc1ccccc1 | inactive | inactive | – | inactive | inactive | inactive | inactive | inactive | inactive | inactive | inactive | – | inactive | inactive | inactive | inactive | inactive | – | – | – |

Source: PubChem BioAssay (Tox21)
